Source: PubChem BioAssay AID1159580 (chemical genetic matrix, 2015)
The whole screen tested about 5,500 compounds, of which about 2,000 (36%) were called active. Inconclusive results (about 18%) are left out. Rule as the data show it: active = normalized growth mostly below about 0.91 (no sharp cut-off); inconclusive = no clear call, values can overlap the other calls; inactive = mostly above about 0.92. The list shows a part of the results.

Assay: chemical genetic growth profiling, strain panel (AID 1159580);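 also: tested at 20 µM; growth read once vehicle control cultures reached saturation at 30 °C; 1 = growth at the plate median or of vehicle wells; lower values mean less growth of the strain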
Details: growth OD

Measured: normalized growth

O=C1c2ccccc2-c2cccc3cccc1c23
inactive: S. cerevisiae deletion strains, locus YAL021C, strain ccr4, stronger effect = lower value 0.946 | S. cerevisiae deletion strains, locus YAL030W, strain snc1, stronger effect = lower value 0.954 | S. cerevisiae deletion strains, locus YBR171W, strain sec66, stronger effect = lower value 0.964 | S. cerevisiae deletion strains, locus YCR088W, strain abp1, stronger effect = lower value 1.01 | S. cerevisiae deletion strains, locus YDL005C, strain med2, stronger effect = lower value 0.961 | S. cerevisiae deletion strains, locus YDL040C, strain nat1, stronger effect = lower value 0.974 | S. cerevisiae deletion strains, locus YDR001C, strain nth1, stronger effect = lower value 0.988 | S. cerevisiae deletion strains, locus YDR069C, strain doa4, stronger effect = lower value 0.905 | S. cerevisiae deletion strains, locus YDR159W, strain sac3, stronger effect = lower value 0.881 | S. cerevisiae deletion strains, locus YDR297W, strain sur2, stronger effect = lower value 0.965 | S. cerevisiae deletion strains, locus YDR334W, strain swr1, stronger effect = lower value 0.923 | S. cerevisiae deletion strains, locus YDR335W, strain msn5, stronger effect = lower value 0.952 | S. cerevisiae deletion strains, locus YEL003W, strain gim4, stronger effect = lower value 0.967 | S. cerevisiae deletion strains, locus YEL037C, strain rad23, stronger effect = lower value 0.945 | S. cerevisiae deletion strains, locus YEL061C, strain CIN8 (second series), stronger effect = lower value 0.953 | S. cerevisiae deletion strains, locus YER015W, strain faa2, stronger effect = lower value 0.939 | S. cerevisiae deletion strains, locus YER016W, strain bim1, stronger effect = lower value 0.977 | S. cerevisiae deletion strains, locus YER111C, strain swi4, stronger effect = lower value 0.968 | S. cerevisiae deletion strains, locus YGL167C, strain pmr1, stronger effect = lower value 0.97 | S. cerevisiae deletion strains, locus YGL227W, strain vid30, stronger effect = lower value 0.99 | S. cerevisiae deletion strains, locus YHR027C, strain rpn1, stronger effect = lower value 0.956 | S. cerevisiae deletion strains, locus YJL115W, strain asf1, stronger effect = lower value 0.91 | S. cerevisiae deletion strains, locus YJL129C, strain trk1, stronger effect = lower value 1.02 | S. cerevisiae deletion strains, locus YJL154C, strain vps35, stronger effect = lower value 0.988 | S. cerevisiae deletion strains, locus YKR026C, strain gcn3, stronger effect = lower value 0.965 | S. cerevisiae deletion strains, locus YKR091W, strain srl3, stronger effect = lower value 0.977 | S. cerevisiae deletion strains, locus YLL026W, stronger effect = lower value 0.932 | S. cerevisiae deletion strains, locus YLL041C, strain sdh2, stronger effect = lower value 0.994 | S. cerevisiae deletion strains, locus YLR342W, strain FKS1, stronger effect = lower value 0.966 | S. cerevisiae deletion strains, locus YLR357W, strain rsc2, stronger effect = lower value 0.985 | S. cerevisiae deletion strains, locus YLR370C, strain arc18, stronger effect = lower value 0.931 | S. cerevisiae deletion strains, locus YLR384C, strain iki3, stronger effect = lower value 0.978 | S. cerevisiae deletion strains, locus YML120C, strain ndi1, stronger effect = lower value 0.949 | S. cerevisiae deletion strains, locus YMR125W, strain sto1, stronger effect = lower value 0.9 | S. cerevisiae deletion strains, locus YMR129W, stronger effect = lower value 0.973 | S. cerevisiae deletion strains, locus YMR205C, strain PFK2, stronger effect = lower value 0.935 | S. cerevisiae deletion strains, locus YMR231W, strain pep5, stronger effect = lower value 0.954 | S. cerevisiae deletion strains, locus YNL209W, strain ssb2, stronger effect = lower value 0.928 | S. cerevisiae deletion strains, locus YNL322C, strain KRE1 (second series), stronger effect = lower value 0.966 | S. cerevisiae deletion strains, locus YNR049C, strain mso1, stronger effect = lower value 0.986 | S. cerevisiae deletion strains, locus YOR001W, strain rrp6, stronger effect = lower value 0.911 | S. cerevisiae deletion strains, locus YOR080W, strain dia2, stronger effect = lower value 0.981 | S. cerevisiae deletion strains, locus YOR265W, strain rbl2, stronger effect = lower value 0.967 | S. cerevisiae deletion strains, locus YPL240C, strain hsp82, stronger effect = lower value 0.979
active: S. cerevisiae deletion strains, locus YAL026C, strain drs2, stronger effect = lower value 0.896 | S. cerevisiae deletion strains, locus YBL061C, strain skt5, stronger effect = lower value 0.88 | S. cerevisiae deletion strains, locus YBR009C, strain hhf1, stronger effect = lower value 0.849 | S. cerevisiae deletion strains, locus YBR023C, strain chs3, stronger effect = lower value 0.855 | S. cerevisiae deletion strains, locus YBR231C, strain swc5, stronger effect = lower value 0.78 | S. cerevisiae deletion strains, locus YBR279W, strain paf1, stronger effect = lower value 0.884 | S. cerevisiae deletion strains, locus YCL011C, strain gbp2, stronger effect = lower value 0.874 | S. cerevisiae deletion strains, locus YCL016C, strain dcc1, stronger effect = lower value 0.823 | S. cerevisiae deletion strains, locus YCL061C, strain MRC1, stronger effect = lower value 0.867 | S. cerevisiae deletion strains, locus YCL069W, strain vba3, stronger effect = lower value 0.924 | S. cerevisiae deletion strains, locus YDR137W, strain rgp1, stronger effect = lower value 0.756 | S. cerevisiae deletion strains, locus YDR195W, strain ref2 1.44 [resistant] | S. cerevisiae deletion strains, locus YDR392W, strain spt3, stronger effect = lower value 0.483 | S. cerevisiae deletion strains, locus YER155C, strain BEM2 (second series), stronger effect = lower value 0.716 | S. cerevisiae deletion strains, locus YFR010W, strain ubp6, stronger effect = lower value 0.833 | S. cerevisiae deletion strains, locus YGL173C, strain kem1, stronger effect = lower value 0.853 | S. cerevisiae deletion strains, locus YGL240W, strain doc1, stronger effect = lower value 0.868 | S. cerevisiae deletion strains, locus YGL253W, strain hxk2, stronger effect = lower value 0.822 | S. cerevisiae deletion strains, locus YHR013C, strain ard1, stronger effect = lower value 0.737 | S. cerevisiae deletion strains, locus YHR142W, strain chs7, stronger effect = lower value 0.62 | S. cerevisiae deletion strains, locus YJL092W, strain hpr5, stronger effect = lower value 0.899 | S. cerevisiae deletion strains, locus YJL095W, strain BCK1 (second series), stronger effect = lower value 0.854 | S. cerevisiae deletion strains, locus YJL164C, strain tpk1, stronger effect = lower value 0.868 | S. cerevisiae deletion strains, locus YJL166W, strain qcr8, stronger effect = lower value 0.841 | S. cerevisiae deletion strains, locus YKL160W, strain elf1, stronger effect = lower value 0.829 | S. cerevisiae deletion strains, locus YLL001W, strain dnm1, stronger effect = lower value 0.89 | S. cerevisiae deletion strains, locus YLR027C, strain aat2, stronger effect = lower value 0.875 | S. cerevisiae deletion strains, locus YLR221C, strain rsa3, stronger effect = lower value 0.875 | S. cerevisiae deletion strains, locus YLR258W, strain gsy2, stronger effect = lower value 0.9 | S. cerevisiae deletion strains, locus YLR262C, strain YPT6 (second series), stronger effect = lower value 0.747 | S. cerevisiae deletion strains, locus YLR320W, strain mms22, stronger effect = lower value 0.714 | S. cerevisiae deletion strains, locus YMR058W, strain fet3, stronger effect = lower value 0.746 | S. cerevisiae deletion strains, locus YNL071W, strain lat1, stronger effect = lower value 0.685 | S. cerevisiae deletion strains, locus YNL248C, strain rpa49, stronger effect = lower value 0.677 | S. cerevisiae deletion strains, locus YOR070C, strain gyp1, stronger effect = lower value 0.904 | S. cerevisiae deletion strains, locus YOR083W, strain WHI5, stronger effect = lower value 0.786 | S. cerevisiae deletion strains, locus YOR106W, strain vam3, stronger effect = lower value 0.693 | S. cerevisiae deletion strains, locus YOR270C, strain vph1, stronger effect = lower value 0.341 | S. cerevisiae deletion strains, locus YOR290C, strain snf2, stronger effect = lower value 0.856 | S. cerevisiae deletion strains, locus YPL051W, strain arl3, stronger effect = lower value 0.739 | S. cerevisiae deletion strains, locus YPL078C, strain atp4, stronger effect = lower value 0.787 | S. cerevisiae deletion strains, locus YPL106C, strain sse1, stronger effect = lower value 0.74

O=S(=O)(O)c1cccc2cccc(Cl)c12
inactive: S. cerevisiae deletion strains, locus YAL013W, strain DEP1, stronger effect = lower value 1.01 | S. cerevisiae deletion strains, locus YBR229C, strain ROT2, stronger effect = lower value 1.01 | S. cerevisiae deletion strains, locus YDL101C, strain DUN1, stronger effect = lower value 0.984 | S. cerevisiae deletion strains, locus YDR150W, strain NUM1, stronger effect = lower value 0.93 | S. cerevisiae deletion strains, locus YEL061C, strain CIN8, stronger effect = lower value 0.998 | S. cerevisiae deletion strains, locus YGR078C, strain PAC10, stronger effect = lower value 1 | S. cerevisiae deletion strains, locus YHR030C, strain SLT2, stronger effect = lower value 0.985 | S. cerevisiae deletion strains, locus YHR087W, strain rtc3, stronger effect = lower value 1.06 | S. cerevisiae deletion strains, locus YJL187C, strain SWE1, stronger effect = lower value 1 | S. cerevisiae deletion strains, locus YJR043C, strain POL32, stronger effect = lower value 0.993 | S. cerevisiae deletion strains, locus YJR075W, strain HOC1, stronger effect = lower value 0.999 | S. cerevisiae deletion strains, locus YLR039C, strain RIC1, stronger effect = lower value 0.996 | S. cerevisiae deletion strains, locus YLR058C, strain SHM2 (second series), stronger effect = lower value 1.01 | S. cerevisiae deletion strains, locus YLR085C, strain ARP6, stronger effect = lower value 1.03 | S. cerevisiae deletion strains, locus YLR262C, strain YPT6, stronger effect = lower value 1.01 | S. cerevisiae deletion strains, locus YML094W, strain GIM5, stronger effect = lower value 1.03 | S. cerevisiae deletion strains, locus YMR219W, strain ESC1, stronger effect = lower value 1.02 | S. cerevisiae deletion strains, locus YMR263W, strain SAP30, stronger effect = lower value 1.01 | S. cerevisiae deletion strains, locus YMR307W, strain GAS1, stronger effect = lower value 0.996 | S. cerevisiae deletion strains, locus YNL153C, strain GIM3, stronger effect = lower value 0.999 | S. cerevisiae deletion strains, locus YNL298W, strain CLA4 (second series), stronger effect = lower value 1.02 | S. cerevisiae deletion strains, locus YNL322C, strain KRE1, stronger effect = lower value 1 | S. cerevisiae deletion strains, locus YNR030W, strain Alg12, stronger effect = lower value 1.03 | S. cerevisiae deletion strains, locus YPL055C, strain LGE1, stronger effect = lower value 1.02 | S. cerevisiae deletion strains, locus YPL241C, strain CIN2, stronger effect = lower value 1.01 | S. cerevisiae deletion strains, locus YPR135W, strain CTF4, stronger effect = lower value 0.973 | S. cerevisiae strains, strain wild type, stronger effect = lower value 0.984
